# Source: PubChem BioAssay AID1159580 (chemical genetic matrix, 2015)
# Values joined by “and” are separate entries in the source; they are usually repeats but may differ in a detail not shown here. Identical values can stand only once. Among all 5,500 compounds or so, about 2,000 (36%) were called active. Not shown: some 18% with an inconclusive outcome. The list shows a part of the results. Unmarked numbers belong to inactive results. Cut-off read from the data, not from the text of the source: active = normalized growth mostly below about 0.91 (no sharp cut-off); inconclusive = no clear call, values can overlap the other calls; inactive = mostly above about 0.92.
# Experiment: chemical genetic growth profiling, strain panel (AID 1159580);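 note: tested at 20 µM; growth read once vehicle control cultures reached saturation at 30 °C; 1 = growth at the plate median or of vehicle wells; lower values mean less growth of the strain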
# Conditions: S. cerevisiae deletion strains, growth OD
smiles,measurement,setting,value
CC(C)C(C)/C=C/C(C)C1CCC2C3=CC=C4CC(O)CCC4(C)C3CCC21C (configuration not stated),normalized growth,"locus YAL013W, strain DEP1, active compounds read low",0.935
same,normalized growth,"locus YAL021C, strain ccr4, active compounds read low",1
same,normalized growth,"locus YAL026C, strain drs2, active compounds read low",0.856 (active)
same,normalized growth,"locus YAL030W, strain snc1, active compounds read low",0.995
same,normalized growth,"locus YBL061C, strain skt5, active compounds read low",0.996
same,normalized growth,"locus YBR009C, strain hhf1, active compounds read low",0.893 (active)
same,normalized growth,"locus YBR021W, strain FUR4, active compounds read low",0.814 (active)
same,normalized growth,"locus YBR023C, strain chs3, active compounds read low",0.992
same,normalized growth,"locus YBR171W, strain sec66, active compounds read low",1.01
same,normalized growth,"locus YBR229C, strain ROT2, active compounds read low",1.01
same,normalized growth,"locus YBR231C, strain swc5, active compounds read low",1
same,normalized growth,"locus YBR279W, strain paf1, active compounds read low",1
same,normalized growth,"locus YCL011C, strain gbp2, active compounds read low",0.974
same,normalized growth,"locus YCL016C, strain dcc1, active compounds read low",1.01
same,normalized growth,"locus YCL029C, strain bik1, active compounds read low",0.996
same,normalized growth,"locus YCL061C, strain MRC1, active compounds read low",1.01
same,normalized growth,"locus YCL069W, strain vba3, active compounds read low",1.01
same,normalized growth,"locus YCR088W, strain abp1, active compounds read low",1.01
same,normalized growth,"locus YDL005C, strain med2, active compounds read low",0.996
same,normalized growth,"locus YDL035C, strain GPR1, active compounds read low",0.943
same,normalized growth,"locus YDL040C, strain nat1, active compounds read low",1.01
same,normalized growth,"locus YDL074C, strain BRE1, active compounds read low",0.848
same,normalized growth,"locus YDL101C, strain DUN1, active compounds read low",0.965
same,normalized growth,"locus YDL134C, strain PPH21, active compounds read low",0.86 (active)
same,normalized growth,"locus YDL185W, strain tfp1, active compounds read low",1.01
same,normalized growth,"locus YDL192W, strain arf1, active compounds read low",0.959
same,normalized growth,"locus YDR001C, strain nth1, active compounds read low",1.01
same,normalized growth,"locus YDR069C, strain doa4, active compounds read low",0.957
same,normalized growth,"locus YDR101C, strain arx1, active compounds read low",1.02
same,normalized growth,"locus YDR137W, strain rgp1, active compounds read low",0.819 (active)
same,normalized growth,"locus YDR159W, strain sac3, active compounds read low",0.935
same,normalized growth,"locus YDR162C, strain NBP2, active compounds read low",0.732 (active)
same,normalized growth,"locus YDR195W, strain ref2",1.08
same,normalized growth,"locus YDR297W, strain sur2, active compounds read low",0.993
same,normalized growth,"locus YDR318W, strain mcm21, active compounds read low",0.958
same,normalized growth,"locus YDR334W, strain swr1, active compounds read low",1.01
same,normalized growth,"locus YDR335W, strain msn5, active compounds read low",0.958
same,normalized growth,"locus YDR388W, active compounds read low",1
same,normalized growth,"locus YDR392W, strain spt3, active compounds read low",0.635 (active)
same,normalized growth,"locus YDR502C, strain sam2, active compounds read low",0.917 (active)
same,normalized growth,"locus YEL003W, strain gim4, active compounds read low",0.986
same,normalized growth,"locus YEL037C, strain rad23, active compounds read low",0.989
same,normalized growth,"locus YEL061C, strain CIN8 (second series), active compounds read low",1
same,normalized growth,"locus YER015W, strain faa2, active compounds read low",1.01
same,normalized growth,"locus YER016W, strain bim1, active compounds read low",0.987
same,normalized growth,"locus YER110C, active compounds read low",0.996
same,normalized growth,"locus YER111C, strain swi4, active compounds read low",0.982
same,normalized growth,"locus YER155C, strain BEM2 (second series), active compounds read low",0.968
same,normalized growth,"locus YER155C, strain BEM2, active compounds read low",0.975
same,normalized growth,"locus YER167W, strain BCK2, active compounds read low",1.01
same,normalized growth,"locus YFR010W, strain ubp6, active compounds read low",0.992
same,normalized growth,"locus YGL078C, strain dbp3, active compounds read low",0.908 (active)
same,normalized growth,"locus YGL086W, strain mad1, active compounds read low",0.962
same,normalized growth,"locus YGL167C, strain pmr1, active compounds read low",0.998
same,normalized growth,"locus YGL173C, strain kem1, active compounds read low",0.99
same,normalized growth,"locus YGL227W, strain vid30, active compounds read low",0.995
same,normalized growth,"locus YGL240W, strain doc1, active compounds read low",0.928
same,normalized growth,"locus YGL248W, strain PDE1, active compounds read low",0.862 (active)
same,normalized growth,"locus YGL253W, strain hxk2, active compounds read low",0.861 (active)
same,normalized growth,"locus YGR135W, strain pre9, active compounds read low",0.928
same,normalized growth,"locus YGR229C, strain SMI1, active compounds read low",0.831
same,normalized growth,"locus YGR252W, strain gcn5, active compounds read low",0.798
same,normalized growth,"locus YHR013C, strain ard1, active compounds read low",0.972
same,normalized growth,"locus YHR027C, strain rpn1, active compounds read low",0.999
same,normalized growth,"locus YHR030C, strain SLT2, active compounds read low",0.964 and 1.01
same,normalized growth,"locus YHR079C, strain IRE1 (second series), active compounds read low",0.998
same,normalized growth,"locus YHR079C, strain IRE1, active compounds read low",1.01
same,normalized growth,"locus YHR094C, strain hxt1, active compounds read low",1.01
same,normalized growth,"locus YHR129C, strain ARP1, active compounds read low",0.962
same,normalized growth,"locus YHR142W, strain chs7, active compounds read low",0.884
same,normalized growth,"locus YHR200W, strain rpn10, active compounds read low",0.994
same,normalized growth,"locus YIL066C, strain RNR3, active compounds read low",0.97
same,normalized growth,"locus YIL073C, strain SPO22, active compounds read low",0.863
same,normalized growth,"locus YIL125W, strain kgd1, active compounds read low",1.03
same,normalized growth,"locus YIR030C, strain dcg1, active compounds read low",1.01
same,normalized growth,"locus YJL092W, strain hpr5, active compounds read low",1.01
same,normalized growth,"locus YJL095W, strain BCK1 (second series), active compounds read low",0.898 (active)
same,normalized growth,"locus YJL095W, strain BCK1, active compounds read low",0.835 and 1.02
same,normalized growth,"locus YJL115W, strain asf1, active compounds read low",1.01
same,normalized growth,"locus YJL129C, strain trk1, active compounds read low",0.978
same,normalized growth,"locus YJL134W, strain LCB3, active compounds read low",1.01
same,normalized growth,"locus YJL154C, strain vps35, active compounds read low",1.01
same,normalized growth,"locus YJL164C, strain tpk1, active compounds read low",0.905 (active)
same,normalized growth,"locus YJL166W, strain qcr8, active compounds read low",0.86 (active)
same,normalized growth,"locus YJL168C, strain set2, active compounds read low",1.02
same,normalized growth,"locus YJL187C, strain SWE1 (second series), active compounds read low",0.936
same,normalized growth,"locus YJL187C, strain SWE1, active compounds read low",0.989
same,normalized growth,"locus YJR043C, strain POL32, active compounds read low",1.03
same,normalized growth,"locus YJR066W, strain TOR1, active compounds read low",0.921
same,normalized growth,"locus YJR075W, strain HOC1, active compounds read low",0.978
same,normalized growth,"locus YKL009W, strain mrt4, active compounds read low",0.926
same,normalized growth,"locus YKL068W, active compounds read low",1.01
same,normalized growth,"locus YKL085W, strain MDH1 (second series), active compounds read low",1
same,normalized growth,"locus YKL085W, strain MDH1, active compounds read low",1
same,normalized growth,"locus YKL160W, strain elf1, active compounds read low",0.989
same,normalized growth,"locus YKR001C, strain vps1, active compounds read low",0.9
same,normalized growth,"locus YKR026C, strain gcn3, active compounds read low",0.99
same,normalized growth,"locus YKR091W, strain srl3, active compounds read low",0.998
same,normalized growth,"locus YLL001W, strain dnm1, active compounds read low",0.96
same,normalized growth,"locus YLL026W, active compounds read low",0.984
same,normalized growth,"locus YLL041C, strain sdh2, active compounds read low",1.01
same,normalized growth,"locus YLR027C, strain aat2, active compounds read low",0.972
same,normalized growth,"locus YLR039C, strain RIC1, active compounds read low",0.806
same,normalized growth,"locus YLR058C, strain SHM2, active compounds read low",0.946
same,normalized growth,"locus YLR102C, strain apc9, active compounds read low",1.02
same,normalized growth,"locus YLR113W, strain HOG1, active compounds read low",1
same,normalized growth,"locus YLR221C, strain rsa3, active compounds read low",0.938
same,normalized growth,"locus YLR258W, strain gsy2, active compounds read low",0.959
same,normalized growth,"locus YLR262C, strain YPT6 (second series), active compounds read low",0.727 (active)
same,normalized growth,"locus YLR262C, strain YPT6, active compounds read low",0.801
same,normalized growth,"locus YLR268W, strain sec22, active compounds read low",0.968
same,normalized growth,"locus YLR320W, strain mms22, active compounds read low",0.929
same,normalized growth,"locus YLR330W, strain CHS5, active compounds read low",0.844 (active)
same,normalized growth,"locus YLR342W, strain FKS1, active compounds read low",0.997
same,normalized growth,"locus YLR357W, strain rsc2, active compounds read low",1.01
same,normalized growth,"locus YLR370C, strain arc18, active compounds read low",0.989
same,normalized growth,"locus YLR371W, strain rom2, active compounds read low",1.05
same,normalized growth,"locus YLR384C, strain iki3, active compounds read low",0.988
same,normalized growth,"locus YLR418C, strain cdc73, active compounds read low",0.666 (active)
same,normalized growth,"locus YML016C, strain PPZ1, active compounds read low",0.973
same,normalized growth,"locus YML032C, strain rad52, active compounds read low",0.973
same,normalized growth,"locus YML120C, strain ndi1, active compounds read low",0.985
same,normalized growth,"locus YML124C, strain tub3, active compounds read low",1
same,normalized growth,"locus YMR058W, strain fet3, active compounds read low",0.956
same,normalized growth,"locus YMR078C, strain ctf18, active compounds read low",1
same,normalized growth,"locus YMR125W, strain sto1, active compounds read low",1.01
same,normalized growth,"locus YMR205C, strain PFK2, active compounds read low",0.937
same,normalized growth,"locus YMR223W, strain ubp8, active compounds read low",0.941
same,normalized growth,"locus YMR231W, strain pep5, active compounds read low",0.998
same,normalized growth,"locus YMR307W, strain GAS1, active compounds read low",0.797
same,normalized growth,"locus YNL067W, strain RPL9B, active compounds read low",0.924
same,normalized growth,"locus YNL071W, strain lat1, active compounds read low",0.773 (active)
same,normalized growth,"locus YNL128W, strain TEP1, active compounds read low",0.994
same,normalized growth,"locus YNL153C, strain GIM3, active compounds read low",0.966
same,normalized growth,"locus YNL183C, strain NPR1, active compounds read low",0.951
same,normalized growth,"locus YNL209W, strain ssb2, active compounds read low",1
same,normalized growth,"locus YNL233W, strain BNI4, active compounds read low",0.887
same,normalized growth,"locus YNL248C, strain rpa49, active compounds read low",0.939
same,normalized growth,"locus YNL250W, strain rad50, active compounds read low",0.952
same,normalized growth,"locus YNL271C, strain bni1, active compounds read low",0.979
same,normalized growth,"locus YNL298W, strain CLA4, active compounds read low",0.977
same,normalized growth,"locus YNL307C, strain MCK1, active compounds read low",0.774 (active)
same,normalized growth,"locus YNL322C, strain KRE1 (second series), active compounds read low",0.996
same,normalized growth,"locus YNR049C, strain mso1, active compounds read low",0.998
same,normalized growth,"locus YNR052C, strain pop2, active compounds read low",0.952
same,normalized growth,"locus YOL012C, strain htz1",1.19
same,normalized growth,"locus YOL147C, strain pex11, active compounds read low",0.996
same,normalized growth,"locus YOR001W, strain rrp6, active compounds read low",0.996
same,normalized growth,"locus YOR061W, strain CKA2, active compounds read low",0.933
same,normalized growth,"locus YOR069W, strain VPS5, active compounds read low",0.98
same,normalized growth,"locus YOR070C, strain gyp1, active compounds read low",0.976
same,normalized growth,"locus YOR080W, strain dia2, active compounds read low",1.02
same,normalized growth,"locus YOR083W, strain WHI5, active compounds read low",0.991
same,normalized growth,"locus YOR106W, strain vam3, active compounds read low",0.889
same,normalized growth,"locus YOR136W, strain idh2, active compounds read low",0.962
same,normalized growth,"locus YOR144C, strain elg1, active compounds read low",1
same,normalized growth,"locus YOR184W, strain ser1, active compounds read low",0.952
same,normalized growth,"locus YOR231W, strain MKK1, active compounds read low",0.995
same,normalized growth,"locus YOR265W, strain rbl2, active compounds read low",1.01
same,normalized growth,"locus YOR270C, strain vph1, active compounds read low",0.681 (active)
same,normalized growth,"locus YOR290C, strain snf2, active compounds read low",0.929
same,normalized growth,"locus YOR316C, strain cot1, active compounds read low",1
same,normalized growth,"locus YPL051W, strain arl3, active compounds read low",0.995
same,normalized growth,"locus YPL078C, strain atp4, active compounds read low",0.957
same,normalized growth,"locus YPL106C, strain sse1, active compounds read low",1.12
same,normalized growth,"locus YPL240C, strain hsp82, active compounds read low",1.01
same,normalized growth,"locus YPL256C, strain CLN2, active compounds read low",1.02
same,normalized growth,"locus YPR119W, strain clb2, active compounds read low",1.02
same,normalized growth,"locus YPR141C, strain kar3, active compounds read low",1.01
same,normalized growth,"locus YPR163C, strain tif3, active compounds read low",0.828 (active)
same,normalized growth,"locus YPR167C, strain met16, active compounds read low",0.956
same,normalized growth,"strain wtn01, active compounds read low",0.969
